Data reported in PubChem BioAssay AID2546 (National Center for Advancing Translational Sciences (NCATS), 2010).
The whole screen tested about 310,000 compounds, of which about 11,000 (3.5%) were called active. Roughly 8% stayed inconclusive and do not appear here. Calls follow the shape of the dose curve; as a rule, active = well fitted inhibition curve with a large enough effect; inconclusive = small, poorly fitted or top-dose-only effect, or effect the other way; inactive = flat fitted curve, though single readings scatter. This excerpt belongs to a sample that is enriched for actives.

Assay: VP16 counterscreen qHTS for inhibitors of ROR gamma transcriptional activity;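 also: Gal4-VP16 expression switched on by copper sulfate through the metallothionein promoter; nearly all actives have a fitted effect of over 50% in size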
Settings: Drosophila S2 Gal4-VP16 UAS-luciferase, luminescence, 20 h; series mostly up to 53.6 µM; activity, negative = inhibition: at the top concentration
% is scaled to controls: 0 for no effect and ±100 for the full control effect; potency is read from the fitted curve at half-maximal effect.

Row | SMILES | activity, negative = inhibition | Potency
1 | Cc1nn(CC(=O)NCc2ccccn2)c(C)c1[N+](=O)[O-] | 1.72% (inactive) | –
2 | COc1ccccc1NC(=O)/C=C/C(=O)O | 0.849% (inactive) | –
3 | CC(=O)CCC(=O)c1ccc2ccccc2c1 | -10.3% (inactive) | –
4 | CN(c1ccccc1)S(=O)(=O)c1ccc(Cl)c(C(=O)OCC(N)=O)c1 | 5.37% (inactive) | –
5 | CN(NS(=O)(=O)c1cccs1)c1ncc(C(F)(F)F)cc1Cl | – | 5.01 µM (active)
6 | Cc1cccc(NC(=S)N2CCC(O)CC2)c1C | -7.46% (inactive) | –
7 | COc1ccc(C(=O)CSc2nnc(-c3ccco3)o2)cc1 | 0.967% (inactive) | –
8 | O=C1N=C(N2CCCC2)S/C1=C\c1cccc(Br)c1 | 13.8% (inactive) | –
9 | COc1cc(/C=C/C(=O)O)cc(S(=O)(=O)Nc2ccccc2C(=O)NCCc2ccccc2)c1OC | -14% (inactive) | –
10 | Cc1ccc(Oc2nc(-c3ccccn3)nc3ccccc23)cc1 | – | 3.16 µM (active)
11 | CCOc1ccc(N(C)Cc2cc(=O)oc3ccc(OC)cc23)cc1 | -9.57% (inactive) | –
12 | COc1ccc(-c2cc(C(=O)N3CCN(Cc4ccc5c(c4)OCO5)CC3)on2)cc1OC | -0.461% (inactive) | –
13 | O=C(CCNC(=O)c1ccc([N+](=O)[O-])cc1)Nc1ccccc1N1CCOCC1 | -9.76% (inactive) | –
14 | C=C(C)COc1ccc(-c2nc(N)ncc2-c2ccccc2OC)c(O)c1 | -0.328% (inactive) | –
15 | COc1ccccc1CNC(=O)c1ccc(N(C)S(=O)(=O)c2ccc(C)cc2)cc1 | -4.62% (inactive) | –
16 | Cn1c(C(=O)N2CCCC(C(=O)NCc3ccccc3)C2)cc2sccc21 (centres undefined) | 0.53% (inactive) | –
17 | CSc1ncc(C(=O)Nc2ccc(C)cc2C)c(C)n1 | -4.09% (inactive) | –
18 | C=CCNC(=S)NNC(=O)COc1c(Cl)cc(Cl)cc1Cl | – | 1.58 µM (active)
19 | Cc1ccc2nc(N(CCN(C)C)C(=O)C3=COCCO3)sc2c1 | 19.1% (inactive) | –
20 | C=CCOc1c(Br)cc(/C=N\n2nnnc2N)cc1OC | 8.19% (inactive) | –
21 | COCCNc1nc(-n2nc(C)cc2C)nc2sc3c(c12)CCCC3 | – | 3.16 µM (active)
22 | COc1cc(NC(=S)NCc2ccc(S(N)(=O)=O)cc2)cc(OC)c1 | 10.1% (inactive) | –
23 | Cc1ccc(NC(=S)NCCN2CCOCC2)cc1 | -2.5% (inactive) | –
24 | COc1ccc(C(=O)NC(=S)N2CCCCC2c2cccnc2)cc1OC (centres undefined) | – | 17.8 µM (active)
25 | COc1ccccc1NC(=O)/C=C/C(N)=O | – | 4.47 µM (active)
26 | CCN(CC)c1ccc(C(=O)Nn2c(C)nc3ccccc3c2=O)cc1 | -12.5% (inactive) | –
27 | O=C(c1ccco1)N(Cc1nc2ccccc2c(=O)[nH]1)C1CCCC1 | – | 8.91 µM (active)

Row | SMILES | activity, negative = inhibition | Potency
28 | Cc1cccc(CNS(=O)(=O)c2ccc(-c3cnc(C4CC4)o3)cc2)c1 | -17.6% (inactive) | –
29 | O=C(c1cn(-c2ccccc2)nc1-c1cccnc1)N1CCCCC1 | 4.94% (inactive) | –
30 | O=C(c1cc(COc2ccc(F)c(F)c2)on1)N1CCOCC1 | -16% (inactive) | –
31 | N#Cc1ccccc1NC(=O)c1ccc2c(c1)OCO2 | 22.4% (inactive) | –
32 | Cc1ccc(OCc2nc3ccccc3n2C)cc1 | -21.6% (inactive) | –
33 | Cc1cc(CN(C)C(=O)c2cc(COc3ccc(C)c(C)c3)on2)n[nH]1 | -25.2% (inactive) | –
34 | COC(=O)C1(CCSC)NC(c2ccc(OC)cc2OC)C2C(=O)N(c3cccc(C(C)=O)c3)C(=O)C21 (centres undefined) | 0.119% (inactive) | –
35 | CN(C)CCSc1nc(N)c2c3c(sc2n1)COC(C)(C)C3 | -8.2% (inactive) | –
36 | CC1CCN(Cc2nc(-c3ccc(Cl)cc3)no2)CC1 | -21.9% (inactive) | –
37 | Cc1cc(O)c(C(=O)/C=C/c2c(F)c(F)c(F)c(F)c2F)c(=O)o1 | -1.97% (inactive) | –
38 | Cc1ccccc1-c1n[nH]c(=S)n1C | – | 7.94 µM (active)
39 | CC(C)=C(NC(=O)c1ccccc1)C(=O)N/N=C(\C)c1ccccc1O | – | 2.51 µM (active)
40 | CCOC(=O)C1CCCN(S(=O)(=O)c2ccc(-n3cnnn3)c(C)c2)C1 (centres undefined) | 13.5% (inactive) | –
41 | COc1ccc(CN2CC(C(=O)NC3CCCCC3)CC2=O)cc1 (centres undefined) | -2.51% (inactive) | –
42 | Cn1c(N2CCOCC2)c(C=O)c2ccccc21 | 8.57% (inactive) | –
43 | Oc1ccccc1CN1CCN(C(c2ccccc2)c2ccccc2)CC1 | 15.7% (inactive) | –
44 | CCOc1ccccc1N1CCN(C(=S)Nc2ccc(S(N)(=O)=O)cc2)CC1 | -15.7% (inactive) | –
45 | CCC1(C)Cc2c(sc3[nH]c(=S)n(Cc4ccccc4)c(=O)c23)CO1 (centres undefined) | – | 1.26 µM (active)
46 | Cn1c(=O)c2c(SCC(=O)NCC3CCCO3)nc(CC(C)(C)C)nc2n(C)c1=O (centres undefined) | 2.94% (inactive) | –
47 | CCOC(=O)C1=C(c2ccc(OC)cc2)C(=O)c2ccccc2C1=O | – | 4.47 µM (active)
48 | O=C(Nc1ccc(S(=O)(=O)N2CCOCC2)cc1)c1ccc2ncsc2c1 | 0.439% (inactive) | –
49 | c1ccc(CSCCc2ccncc2)cc1 | 2.21% (inactive) | –
50 | COc1ccc(OC)c(S(=O)(=O)N2CCCC(C(=O)NCCc3ccccc3)C2)c1 (centres undefined) | 3.86% (inactive) | –
51 | C/C(=N/NC(=O)c1cc(Cl)ccc1O)C12CC3CC(CC(C3)C1)C2 | -5.44% (inactive) | –
52 | Cc1occc1C(=O)NC1CCCN(Cc2ccc(CC(C)C)cc2)C1 (centres undefined) | -15.5% (inactive) | –
53 | CCCC[C@]12Cc3cc(OC)c(OC)cc3C(O1)C1=C(CC3(CCCCC3)OC1=O)O2 | 7.46% [at 10 µM] (inactive) | –
54 | CCC(CC)COC(=O)C1=C(C)NC(=O)NC1c1ccc([N+](=O)[O-])cc1 (centres undefined) | -3.51% (inactive) | –
